# From the supplement of paper PMC8728848
# Only a selection was taken, and the strongest signals are over-represented in it overall.
# B1: AntigenI/IIC123 (Streptococcus mutans), C9E3B4 (protein)
# chain: MASMTGGQQMGRIHFHYFKLAVQPQVNKEIRNNNDINIDRTLVAKQSVVKFQLKTADLPAGRDETTSFVLVDPLPSGYQFNPEATKAASPGFDVTYDNATNTVTFKATAATLATFNADLTKSVATIYPTVVGQVLNDGATYKNNFTLTVNDAYGIKSNVVRVTTPGKPNDPDNPNNNYIKPTKVNKNENGVVIDGKTVLAGSTNYYELTWDLDQYKNDRSSADTIQKGFYYVDDYPEEALELRQDLVKITDANGNEVTGVSVDNYTNLEAAPQEIRDVLSKAGIRPKGAFQIFRADNPREFYDTYVKTGIDLKIVSPMVVKKQMGQTGGSYENQAYQIDFGNGYASNIIINNVPKINPKKDVTLTLDPADTNNVDGQTIPLNTVFNYRLIGGIIPADHSEELFEYNFYDDYDQTGDHYTGQYKVFAKVDITFKDGSIIKSGAELTQYTTAEVDTAKGAITIKFKEAFLRSVSIDSAFQAESYIQMKRIAVGTFENTYINTVNGVTYSSLEHHHHHH
# Tests used:
# Experiment in all cases: glycan array binding signal (z-score within array); higher = stronger binding
# Details in all cases: glycan notation: IUPAC condensed, linker removed
# [1] = target: Gal(b1-4)GlcNAc(b1-3)Gal(b1-4)GlcNAc(b1-3)Gal(b1-4)GlcNAc(b1-2)[Gal(b1-4)GlcNAc(b1-3)Gal(b1-4)GlcNAc(b1-3)Gal(b1-4)GlcNAc(b1-6)]Man(a1-6)[Gal(b1-4)GlcNAc(b1-3)Gal(b1-4)GlcNAc(b1-3)Gal(b1-4)GlcNAc(b1-2)Man(a1-3)]Man(b1-4)GlcNAc(b1-4)[Fuc(a1-6)]GlcNAc
# Procedure, shortened: (§1)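 Glycan array data came from 3228 arrays in the Consortium for Functional Glycomics database, and only arrays with an available protein sequence were kept. Glycan names were put into IUPAC-condensed notation, and columns mapping to the same glycan were averaged. The binding signal is a within-array Z-score, averaged across arrays of one protein sequence run at different concentrations or buffers and across linkers. A negative Z-score can be read as non-binding.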
# [2] = target: Gal(b1-4)GlcNAc(b1-3)Gal(b1-4)GlcNAc(b1-3)Gal(b1-4)GlcNAc(b1-3)Gal(b1-4)GlcNAc(b1-2)[Gal(b1-4)GlcNAc(b1-3)Gal(b1-4)GlcNAc(b1-3)Gal(b1-4)GlcNAc(b1-3)Gal(b1-4)GlcNAc(b1-6)]Man(a1-6)[Gal(b1-4)GlcNAc(b1-3)Gal(b1-4)GlcNAc(b1-3)Gal(b1-4)GlcNAc(b1-3)Gal(b1-4)GlcNAc(b1-2)Man(a1-3)]Man(b1-4)GlcNAc(b1-4)[Fuc(a1-6)]GlcNAc
# Procedure, shortened: as §1
# [3] = target: Gal(b1-4)GlcNAc(b1-3)Gal(b1-4)GlcNAc(b1-3)Gal(b1-4)GlcNAc(b1-3)Gal(b1-4)GlcNAc(b1-3)Gal(b1-4)GlcNAc(b1-2)[Gal(b1-4)GlcNAc(b1-3)Gal(b1-4)GlcNAc(b1-3)Gal(b1-4)GlcNAc(b1-3)Gal(b1-4)GlcNAc(b1-3)Gal(b1-4)GlcNAc(b1-6)]Man(a1-6)[Gal(b1-4)GlcNAc(b1-3)Gal(b1-4)GlcNAc(b1-3)Gal(b1-4)GlcNAc(b1-3)Gal(b1-4)GlcNAc(b1-3)Gal(b1-4)GlcNAc(b1-2)Man(a1-3)]Man(b1-4)GlcNAc(b1-4)[Fuc(a1-6)]GlcNAc
# Procedure, shortened: as §1
# Gal3S(b1-4)Glc = target: Gal3S(b1-4)Glc
# Procedure, shortened: as §1
# [4] = target: Gal3S(b1-4)[Fuc(a1-3)]Glc6S
# Procedure, shortened: as §1
# Gal6S(b1-4)Glc = target: Gal6S(b1-4)Glc
# Procedure, shortened: as §1
# GalNAc3S(b1-4)GlcNAc = target: GalNAc3S(b1-4)GlcNAc
# Procedure, shortened: as §1
# [5] = target: GlcNAc(b1-3)Gal(b1-4)GlcNAc(b1-2)Man(a1-3)[GlcNAc(b1-3)Gal(b1-4)GlcNAc(b1-2)Man(a1-6)]Man(b1-4)GlcNAc(b1-4)GlcNAc
# Procedure, shortened: as §1
# GlcNAc(b1-3)GalNAc = target: GlcNAc(b1-3)GalNAc
# Procedure, shortened: as §1
# [6] = target: Man(a1-3)[Man(a1-6)]Man(b1-4)GlcNAc(b1-4)[Fuc(a1-6)]GlcNAc
# Procedure, shortened: as §1
# [7] = target: Neu5Ac(a2-3)Gal(b1-3)GlcNAc(b1-2)Man(a1-3)[GlcNAc(b1-4)][Neu5Ac(a2-3)Gal(b1-3)GlcNAc(b1-2)Man(a1-6)]Man(b1-4)GlcNAc(b1-4)GlcNAc
# Procedure, shortened: as §1
# [8] = target: Neu5Ac(a2-3)Gal(b1-3)GlcNAc(b1-4)Gal(b1-4)Glc
# Procedure, shortened: as §1
# [9] = target: Neu5Ac(a2-3)Gal(b1-4)GlcNAc(b1-2)Man(a1-3)[Neu5Ac(a2-6)Gal(b1-4)GlcNAc(b1-2)Man(a1-6)]Man(b1-4)GlcNAc(b1-4)GlcNAc
# Procedure, shortened: as §1
# [10] = target: Neu5Ac(a2-3)Gal(b1-4)GlcNAc(b1-2)[Neu5Ac(a2-3)Gal(b1-4)GlcNAc(b1-6)]Man(a1-6)[Neu5Ac(a2-3)Gal(b1-4)GlcNAc(b1-2)Man(a1-3)][GlcNAc(b1-4)]Man(b1-4)GlcNAc(b1-4)GlcNAc
# Procedure, shortened: as §1
# [11] = target: Neu5Ac(a2-3)Gal(b1-4)GlcNAc(b1-3)Gal(b1-4)GlcNAc(b1-3)Gal(b1-4)GlcNAc
# Procedure, shortened: as §1
# [12] = target: Neu5Ac(a2-3)Gal(b1-4)[Fuc(a1-3)]GlcNAc(b1-2)Man
# Procedure, shortened: as §1
# [13] = target: Neu5Ac(a2-3)GalNAc(b1-4)GlcNAc
# Procedure, shortened: as §1
# Neu5Ac(a2-6)Gal = target: Neu5Ac(a2-6)Gal
# Procedure, shortened: as §1
# [14] = target: Neu5Ac(a2-6)Gal(b1-4)GlcNAc(b1-2)Man(a1-3)[GlcNAc(b1-4)][Neu5Ac(a2-6)Gal(b1-4)GlcNAc(b1-2)Man(a1-6)]Man(b1-4)GlcNAc(b1-4)GlcNAc
# Procedure, shortened: as §1
# [15] = target: Neu5Ac9Ac(a2-6)Gal(b1-4)GlcNAc
# Procedure, shortened: as §1
# [16] = target: Neu5Gc(a2-3)Gal(b1-4)GlcNAc
# Procedure, shortened: as §1
# Neu5Gc(a2-6)GalNAc = target: Neu5Gc(a2-6)GalNAc
# Procedure, shortened: as §1
# [17] = target: Neu5Gc(a2-8)Neu5Gc(a2-6)Gal(b1-4)GlcNAc
# Procedure, shortened: as §1
# [18] = target: Neu5Gc(b2-6)Gal(b1-4)GlcNAc
# Procedure, shortened: as §1
binder,measurement,setting,value
B1,glycan array binding signal (z-score),[1],3.08
same,glycan array binding signal (z-score),[2],2.31
same,glycan array binding signal (z-score),[3],4.43
same,glycan array binding signal (z-score),Gal3S(b1-4)Glc,-0.499
same,glycan array binding signal (z-score),[4],2.84
same,glycan array binding signal (z-score),Gal6S(b1-4)Glc,-0.033
same,glycan array binding signal (z-score),GalNAc3S(b1-4)GlcNAc,-1.45
same,glycan array binding signal (z-score),[5],0.67
same,glycan array binding signal (z-score),GlcNAc(b1-3)GalNAc,-0.207
same,glycan array binding signal (z-score),[6],-0.768
same,glycan array binding signal (z-score),[7],0.141
same,glycan array binding signal (z-score),[8],-0.775
same,glycan array binding signal (z-score),[9],-0.814
same,glycan array binding signal (z-score),[10],-1.1
same,glycan array binding signal (z-score),[11],-0.469
same,glycan array binding signal (z-score),[12],-0.89
same,glycan array binding signal (z-score),[13],0.443
same,glycan array binding signal (z-score),Neu5Ac(a2-6)Gal,4.55
same,glycan array binding signal (z-score),[14],-0.868
same,glycan array binding signal (z-score),[15],-1.27
same,glycan array binding signal (z-score),[16],-1.14
same,glycan array binding signal (z-score),Neu5Gc(a2-6)GalNAc,-0.987
same,glycan array binding signal (z-score),[17],-0.326
same,glycan array binding signal (z-score),[18],-0.257
